Test results as given in PubChem BioAssay (Tox21).
A number with no mark means an inactive call. Calls of active or inactive are those of the source. Calls follow the shape of the dose curve; as a rule, active = well fitted curve in the direction sought with a large enough effect in the repeat runs; inconclusive = weak or mixed curves; inactive = flat fitted curve, though single readings scatter.

experiment: qHTS assay to test for compound auto fluorescence at 460 nm (blue) in HEK293 cells (AID 720678); settings: blue autofluorescence 405/460 nm; series mostly up to 91.3 µM; fluorescence, % of triamterene: at the top concentration
Text: National Center for Advancing Translational Sciences [NCATS]
NIH Chemical Genomics Center [NCGC]
U.S. Environmental Protection Agency [EPA]
National Institutes of Environmental Health Sciences [NIEHS]
National Toxicology Program [NTP]
U.S. Food and Drug Administration [FDA]
Compound auto fluorescence often interferes with screening of the compound library against various biological targets and signaling pathways. Some of these compounds may have fluorophoric properties. Such properties may interfere with the assay outputs resulting in false positives and/or negatives. To decrease such complications and ensure the compound activities are relevant in terms of biological response, the Tox21 10K compound library was screened for auto fluorescence.
From the fluorophores used as reporter signals in our screening assays, the auto fluorescence equivalencies of compounds against three fluorophores have been evaluated: Triamterene, Fluorescein and Rose Bengal sodium for blue, green and red fluorescence, respectively. The fluorescence intensities were measured using Excitation/Emission wavelengths at 405/460nm, 485/535nm and 540/590nm for blue, green and red labels, respectively. This assay includes the blue fluorescence data.
Tox21 Assay Protocol Summary:
2,000 HEK293 cells in 5 uL of culture medium containing 10% dialyzed FBS per well were dispensed into black wall/clear bottom 1536-well plates using a Multidrop Combi Dispenser (Thermo Scientific). The assay plates were incubated for 4-5 hr at 37C to allow cell attachment to the well bottom, followed by the transfer of 23 nL compound or DMSO vehicle by a pintool work station (Kalypsys, San Diego, CA). After the assay plates were incubated overnight at 37C and 5% CO2, fluorescence intensities in the assay plates were measured by an Envision (PerkinElmer, Shelton, CT) plate reader using three labels for measuring blue, green and red fluorescence at […] 460, 535 and 590nm respectively.
% is scaled to controls: 0 for no effect and ±100 for the full control effect.

SMILES	fluorescence, % of triamterene	outcome
CCCCCBr	0.0203% [at 95.7 µM]	
CCOP(=S)(OCC)SCSc1cc(Cl)ccc1Cl	-0.0296%	
CC(O)CN1CCN(CC(=O)[O-])CCN(CC(=O)[O-])CCN(CC(=O)[O-])CC1.[Gd+3] (stereo not given)		inactive
C=CC(C)(CCC=C(C)C)OC(=O)c1ccccc1N (stereo not given)	-0.252%	
CC(C)[C@@H](C(=O)O[C@@H](C#N)c1cccc(Oc2ccccc2)c1)c1ccc(Cl)cc1		inactive
CC(C)(C#N)C(C)(C)C#N	-0.0689% [at 95.7 µM]	
CON(C)C(=O)Nc1ccc(Cl)cc1	0.0857%	
CCCCCCCCCCCCN(C)C	0.0785%	
CC(=O)NNc1ccccc1	0.053%	
CC1(C)CC(=O)CC(C)(C)N1[O]	-0.0761%	
C=CCOCC1CO1 (stereo not given)	-0.0282%	
CCCN(CCOc1c(Cl)cc(Cl)cc1Cl)C(=O)n1ccnc1		inactive
Cc1ccc(N)c(C)c1		inactive
O=C(N/N=C/c1ccc([N+](=O)[O-])o1)c1cc([N+](=O)[O-])cc([N+](=O)[O-])c1O	-0.63% [at 46 µM]	
COP(=O)(OC)OC(Br)C(Cl)(Cl)Br (stereo not given)		inactive
OCC1CO1 (stereo not given)		inactive
Nc1ccccc1C(=O)OCCc1ccccc1		inactive
CCC(C)(C)O	-0.139%	
C[C@H](N)[C@H](O)c1ccc(O)c(O)c1	1.83% [at 46 µM]	
O=C1NC(=O)C(=O)C(=O)N1	0.0544% [at 95.7 µM]	

SMILES	fluorescence, % of triamterene	outcome
O=C([O-])c1ccccn1.O=C([O-])c1ccccn1.O=C([O-])c1ccccn1.[Cr+3]	-0.0234%	
C=CC(=O)OCC	-0.0327% [at 95.7 µM]	
CC(C)CCCCCCCOC(=O)c1ccccc1C(=O)OCCCCCCCC(C)C	-0.257%	
Cc1nc2ccccc2c(=O)n1-c1ccccc1Cl	-0.0203%	
CCOP(=O)(SC(C)CC)N1CCSC1=O (stereo not given)	-0.0123%	
CN1C(=O)CN=C(c2ccccc2)c2cc([N+](=O)[O-])ccc21	-0.472% [at 46 µM]	
CC(C)c1ccc(OP(=O)(Oc2ccc(C(C)C)cc2)Oc2ccc(C(C)C)cc2)cc1		inactive
CCCCC(CC)CO[N+](=O)[O-] (stereo not given)	-0.107%	
CC(=O)OC(c1ccccc1)C(Cl)(Cl)Cl (stereo not given)	-0.014%	
COc1ccc2c(c1OC)C(=O)O[C@H]2[C@@H]1c2cc3c(cc2CCN1C)OCO3	0.674% [at 46 µM]	
CCOC(=O)c1cn2nc(OP(=S)(OCC)OCC)cc2nc1C	-0.0369%	
CCC1(C2=NCCN2)Cc2ccccc2O1 (stereo not given)	-0.0107% [at 46 µM]	
Cc1nc(N(C)C)nc(OC(=O)N(C)C)c1C	-0.0639%	
O=C(NCNC(=O)NC1C(=O)NC(=O)N1CO)NC1C(=O)NC(=O)N1CO (stereo not given)		inactive
Clc1ccc2ccccc2c1	-0.0062% [at 95.7 µM]	
Oc1cccc(Cl)c1	0.151%	
O=C(O)c1cc(Cl)ccc1Cl	0.0082%	
C#C[C@]1(O)CC[C@H]2[C@@H]3CCC4=CC(=O)CCC4=C3C=C[C@@]21CC	5.37% [at 46 µM]	
C[C@H]1[C@@H]2Cc3ccc(O)cc3[C@@]1(C)CCN2C	0.0516% [at 203 µM]	
CCCCCCCCCCCC[N+](C)(C)CCOc1ccccc1		inactive
